# From PubChem
# IL1B secr inh – inhibitors of inflammasome signaling (IL-1 beta secretion); THP-1 LPS/ATP IL-1B secretion, AlphaLISA, 16 h; active compounds read low; activity change, % at 57.5 µM; 360,000 compounds, 4.7% hits; AID 743279; in the data active = activity change below about -50%; inconclusive = mostly about -30% to -49%
#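 THP-1 cells pretreated 1 hr with compounds (up to 57.5 uM final), then stimulated with LPS (250 ng/mL final) plus ATP (1.25 mM final); secreted IL-1B measured by AlphaLISA after 16 hr, decreased signal indicating inhibition.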
# TDP1 cell noCPT – qHTS for Inhibitors of human tyrosyl-DNA phosphodiesterase 1 (TDP1): qHTS in cells in absence of CPT. Potency, µM (series often up to 46.2 µM), actives largely listed as inhibitors. AID 686978, 2013. 420,000 compounds, 15% hits. DT40 Tdp1-/- hTDP1 cells, no CPT, ATP luminescence, 48 h; note: nearly all actives have a fitted effect of over 55% in size
#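 Readout: luminescence from CellTiter-Glo after 30 min in the dark at RT. Cells: DT40 Tdp1-/- with stable hTDP1, 400/well. Exposure: compounds alone, ≥48 hr, 37 °C.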
# uPA surface inh – blocks generation of uPA at the cell surface | Potency, µM (highest dose often 38.3 µM), most hits filed as inhibitors | cell surface uPA generation assay, qHTS | 330,000 compounds, 0.31% hits; active = well fitted inhibition curve with a large enough effect; inconclusive = small, poorly fitted or top-dose-only effect; inactive = no such curve, though single readings can be large or run the other way; tested in mouse RAW 264.7 cells; note: nearly all actives have a fitted effect of over 55% in size
# TDP1 cell CPT – growth inhibition of DT40 Tdp1-/-;hTDP1 cells with camptothecin (screen for TDP1 inhibitors); chicken DT40 Tdp1-/-;hTDP1 cells + 20 nM CPT, ATP luminescence, 48 h; Potency, µM (titrated, usually from 46.2 µM), usual class: inhibitors; 420,000 compounds, 12% hits; note: nearly all actives have a fitted effect of over 55% in size
#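 Chicken DT40 Tdp1-/- cells complemented with human TDP1, 400 cells/well, exposed to compounds plus 20 nM camptothecin for at least 48 h at 37 C; viability read as ATP content by CellTiter-Glo luminescence.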
# HT1080NT lethal – kills 2HG-producing HT-1080-NT fibrosarcoma cells. HT-1080-NT fibrosarcoma viability, CellTiter-Glo ATP luminescence, 48 h. Potency, µM (doses to about 46.1 µM), hits mostly cytotoxic. 360,000 compounds, 1.6% hits. AID 686970;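 note: NT is the 2HG producing partner of a matched IDH1 knockdown line; nearly all actives have a fitted effect of over 55% in size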
#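 Read-out is CellTiter-Glo luminescence after 10 minutes at room temperature, following 48 hours' compound treatment of HT-1080-NT cells (750 cells/well, RPMI, 5% FBS, 37 degrees C).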
# HT1080 IDH1KD tx – HT-1080 IDH1 knockdown cell toxicity (counter line) | 360,000 compounds, 2% hits | HT-1080 IDH1 knockdown viability, ATP luminescence, 48 h | Potency, µM (series often up to 46.1 µM), most hits filed as cytotoxic
#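 Viability of IDH1-knockdown HT-1080 fibrosarcoma cells was assessed by CellTiter-Glo after 48 h at 37 °C with titrated compound; concentration-effect curves were classified by fit quality and response size.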
# Hits are given with their value; n = inactive; u = inconclusive; x = no result shown; [ ] = another dose, or the depositor's remark. An excerpt weighted towards active compounds, which were near 19% of everything screened. Unless noted, calls come from the whole dose curve; as a rule, active = well fitted curve in the direction sought with a large enough effect; inconclusive = small, poorly fitted or top-dose-only effect, or another doubt; inactive = no such curve, though single readings can be large; an effect the other way counts as inactive or inconclusive.
SMILES,IL1B secr inh,TDP1 cell noCPT,uPA surface inh,TDP1 cell CPT,HT1080NT lethal,HT1080 IDH1KD tx
CCOc1ccc(CN2CCN(Cc3cccc4c3OCO4)CC2CCO)cc1 (configuration not stated),n,u,n,u,n,n
COC(=O)c1ccccc1NC(=O)Cn1cc(S(=O)(=O)Cc2ccccc2F)c2ccccc21,x,20.6µM,x,14.6µM,x,x
O=C(NCCc1ccccc1)c1nnc(Cc2cccc(F)c2)o1,x,n,x,n,x,x
CC(c1ccccn1)N(Cc1ccco1)C(=S)Nc1cccc(F)c1 (configuration not stated),n,n,n,n,n,n
CC(=O)N1c2ccc(Cl)cc2C2OCCC2C1c1ccco1 (configuration not stated),n,n,n,n,n,n
Cc1ccc(NCCCn2cnc3c(OCc4ccccc4)ncnc32)cc1C,n,u,n,u,n,n
CCOC(=O)c1ccc(NC(=O)c2nc(SC)ncc2Cl)cc1,n,n,n,n,n,n
CCOc1ccc(Cl)cc1-c1cc(C(=O)NCc2cccc(C(F)(F)F)c2)[nH]n1,n,13µM,x,10.3µM,u,u
CCOc1ncccc1C(=O)N(C)CC1COc2ccccc2O1 (configuration not stated),n,n,n,u,n,n
COc1ccc(-c2csc(Nc3ccc(Oc4ccccc4)cc3)n2)cc1,n,16µM,x,18µM,u,13µM
CSc1ccc(/C=N/NC(=O)c2ccc(C)c(C)c2)cc1,n,23µM,n,u,n,n
CCOC(=O)Cc1c(C)nc2c(-c3cccc(Br)c3)cnn2c1C,n,20.6µM,n,u,n,n
CSc1ccc(NC(=O)C2(C)CCN2C(=O)c2sccc2C)cc1 (configuration not stated),-71,u,x,u,n,n
CCOC(=O)c1ccc(NC(=O)CSc2nc3ccccc3c(=O)n2CCC(=O)NC2CCCCC2)cc1,x,n,x,n,x,x
COc1ccc(CNC(=O)N2[C@H]3CC[C@@H]2C=C(c2ccc(F)cc2OCc2ccccc2)C3)cc1OC,n,7.31µM,x,8.2µM,n,n
Cc1c(Cc2ccccc2)sc(NC(=O)c2ccco2)c1C(N)=O,n,u,n,n,u,u
Cc1ccc(S(=O)(=O)N/N=C/c2ccccc2F)cc1[N+](=O)[O-],n,n,n,n,n,n
Cc1ccc(O)c(NC(=O)c2cccc(NC(=O)c3ccco3)c2)c1,n,23µM,n,u,n,n
COc1cccc(/C=N/n2c(CO)nc3ccccc32)c1OC,n,n,x,n,n,n
CCCCNC(=O)c1cn(CC)c2cc(N3CCN(C)CC3)c(F)cc2c1=O,n,n,n,n,n,n
CC(C)CNC(=O)NC(=O)COC(=O)Cn1cnc2ccccc2c1=O,n,n,n,u,n,n
O=C1CCCN1CCCNc1nc(NCc2cccs2)nc2ccsc12,-84,16µM,x,21µM,u,n
CCCSc1cc(NCCOC(C)=O)c([N+](=O)[O-])c2nonc12,n,u,n,n,n,n
O=S(=O)(NNc1ncc(C(F)(F)F)cc1Cl)c1ccc(F)cc1F,n,20.6µM,n,u,n,n
CCCCCCC[C@@H](C/C=C/CCC(=O)N(C)C/C(=C/Cl)C/C(=C\C(=O)N1CC(OC)=CC1=O)OC)OC,n,1.8µM,n,2.3µM,5.8µM,9.2µM
SMILES,IL1B secr inh,TDP1 cell noCPT,uPA surface inh,TDP1 cell CPT,HT1080NT lethal,HT1080 IDH1KD tx
CCCCN1C(=O)C(O)(CC(=O)c2ccc(CC)cc2)c2cc(Br)ccc21 (configuration not stated),x,18µM,x,u,x,x
COc1ccc(N2C(=O)CS(=O)(=O)C23C(=O)N(Cc2ccc(F)cc2)c2ccc(C)cc23)cc1 (configuration not stated),x,14.6µM,x,u,x,x
CCc1ccc(OCC(O)CN2CCC(CN3C(=O)c4cccc5cccc(c45)C3=O)CC2)cc1 (configuration not stated),n,20.6µM,n,14.6µM,n,n
CCCOc1ccc2cc(-c3ccccn3)c(=O)oc2c1,n,16µM,n,u,u,u
Cc1oc2c(CN3CCCCC3C)c(O)ccc2c(=O)c1-c1ccc(Br)cc1 (configuration not stated),n,n,n,n,n,n
COc1ccc(CC(=O)Nc2cc(S(=O)(=O)Nc3ccc(OC)cc3)ccc2OC)cc1,n,21µM,n,21µM,n,n
O=C(C[n+]1cc(-c2ccccc2)n2c1CCCCC2)c1ccc(Br)cc1,-77,23µM,n,21µM,n,n
Cc1noc(C)c1-c1cncnc1N1CCN(C)CC1,x,n,x,n,x,x
CCCNC(=O)N[C@H]1C=C[C@H](CC(=O)OC)O[C@@H]1CO,n,n,x,n,n,n
CCn1c2c(c(=O)n3ncc(C(=O)N4CCN(c5ccc(Cl)cc5)CC4)c13)CN(Cc1ccc(OC)cc1)CC2,x,1.6µM,x,2.3µM,x,x
COc1cccc(NC(=O)CCC2CCN(C(=O)c3c(C)noc3C)CC2)c1,n,u,n,u,n,n
Cc1ccccc1S(=O)(=O)Nc1ncc(C(F)(F)F)cc1Cl,n,n,n,n,n,n
CCCn1c2ccccc2c2cnn(CC(=O)NCCc3cc(OC)ccc3OC)c(=O)c21,x,16µM,x,u,x,x
O=C(CSc1nc2c([nH]c3ccccc32)c(=O)n1-c1ccccc1F)Nc1cccc(Cl)c1,x,20.6µM,x,u,x,x
Oc1ccc(-c2nc3cnccn3c2Nc2ccc3c(c2)OCCO3)cc1,n,n,u,n,n,n
COc1ccc(N2CCN(c3ccnc4cc(Cl)ccc34)CC2)cc1,-56,18µM,n,u,n,n
CCCOC(=O)c1ccc(Nc2nc3ccccc3nc2-n2nc(C)cc2C)cc1,x,n,x,n,x,x
CN(Cc1ccc(Cl)c(Cl)c1)C(=O)C1CSC2(C)CCC(=O)N12 (configuration not stated),n,14.6µM,n,14.6µM,n,n
